Source: publication PMC7862700, “An all-to-all approach to the identification of sequence-specific readers for epigenetic DNA modifications on cytosine”

Columns and labels:
Assay in all cases: DAPPL (digital affinity profiling via proximity ligation, sequencing); 10 mM Tris-HCl pH 7.5, 50 mM NaCl, 1 mM DTT, 4% glycerol, room temperature, 30 min; GST-TFs on glutathione beads, 16-mer random dsDNA library, 0.1% formaldehyde crosslink after washing; high values mean tight binding
[1] = molecular target: T1, FLI1 (Homo sapiens, UniProt Q01543 1-452); details: protein: recombinant; tags: N-terminal GST; dsDNA, one strand shown
T1 sequence: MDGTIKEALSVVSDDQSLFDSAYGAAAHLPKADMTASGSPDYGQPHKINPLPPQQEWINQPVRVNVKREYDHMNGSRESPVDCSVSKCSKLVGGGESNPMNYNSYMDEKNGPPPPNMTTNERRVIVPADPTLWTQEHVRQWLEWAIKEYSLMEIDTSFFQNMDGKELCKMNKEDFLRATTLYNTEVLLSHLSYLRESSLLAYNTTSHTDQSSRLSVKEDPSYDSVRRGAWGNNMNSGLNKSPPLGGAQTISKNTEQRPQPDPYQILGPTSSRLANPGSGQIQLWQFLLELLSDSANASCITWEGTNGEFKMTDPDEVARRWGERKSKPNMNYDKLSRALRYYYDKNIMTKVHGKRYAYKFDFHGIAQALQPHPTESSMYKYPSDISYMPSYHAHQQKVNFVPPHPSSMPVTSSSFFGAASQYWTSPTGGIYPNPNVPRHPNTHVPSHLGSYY
Method in brief: (§1)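 The binding signal reported is, for every hexamer, its read frequency for a factor over its read frequency for the tag-only sample. Reads came from pools of yeast-expressed, GST-fused human transcription factors on glutathione beads, barcoded with DNA and mixed with that sample, which were incubated with 200 nmole of a random double-stranded 16-mer DNA library in Tris/NaCl/DTT/glycerol buffer at room temperature for 30 min. After washing, the pools were crosslinked with 0.1% formaldehyde, proximity-ligated with BsaI/T4 ligase for 1 h at 37 °C, PCR-amplified and sequenced on an Illumina NextSeq500.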

[2] = molecular target: T2, ELK1 (Homo sapiens, UniProt P19419 1-428); details: protein: recombinant; tags: N-terminal GST; dsDNA, one strand shown
T2 sequence: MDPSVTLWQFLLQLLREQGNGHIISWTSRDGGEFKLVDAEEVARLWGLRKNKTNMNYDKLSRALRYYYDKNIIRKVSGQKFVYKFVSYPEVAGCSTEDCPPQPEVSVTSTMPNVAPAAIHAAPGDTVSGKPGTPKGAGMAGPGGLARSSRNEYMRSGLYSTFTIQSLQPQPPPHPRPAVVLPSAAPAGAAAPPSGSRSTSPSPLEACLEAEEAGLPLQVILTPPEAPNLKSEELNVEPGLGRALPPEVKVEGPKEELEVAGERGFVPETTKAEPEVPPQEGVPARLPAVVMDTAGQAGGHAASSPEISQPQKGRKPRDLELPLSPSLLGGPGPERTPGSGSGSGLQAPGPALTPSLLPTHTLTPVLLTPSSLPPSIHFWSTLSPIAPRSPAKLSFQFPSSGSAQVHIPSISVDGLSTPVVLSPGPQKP
Method in brief: as §1

[3] = molecular target: T3, GABPA (Homo sapiens, UniProt Q06546 1-454); details: protein: recombinant; tags: N-terminal GST; dsDNA, one strand shown
T3 sequence: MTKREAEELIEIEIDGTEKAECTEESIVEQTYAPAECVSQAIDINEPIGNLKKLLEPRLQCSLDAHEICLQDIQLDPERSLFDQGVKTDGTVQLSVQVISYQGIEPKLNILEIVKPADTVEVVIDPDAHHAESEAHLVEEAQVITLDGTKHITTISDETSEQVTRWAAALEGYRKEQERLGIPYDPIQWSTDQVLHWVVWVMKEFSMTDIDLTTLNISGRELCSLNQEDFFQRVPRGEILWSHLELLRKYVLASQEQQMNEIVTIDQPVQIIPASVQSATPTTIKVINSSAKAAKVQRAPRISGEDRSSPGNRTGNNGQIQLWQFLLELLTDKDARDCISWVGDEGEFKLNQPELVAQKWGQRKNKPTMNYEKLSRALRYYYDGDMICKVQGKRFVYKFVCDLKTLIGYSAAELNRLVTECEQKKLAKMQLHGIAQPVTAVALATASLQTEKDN
Method in brief: as §1

[4] = molecular target: T4, ERG (Homo sapiens, UniProt P11308 1-479); details: protein: recombinant; tags: N-terminal GST; dsDNA, one strand shown
T4 sequence: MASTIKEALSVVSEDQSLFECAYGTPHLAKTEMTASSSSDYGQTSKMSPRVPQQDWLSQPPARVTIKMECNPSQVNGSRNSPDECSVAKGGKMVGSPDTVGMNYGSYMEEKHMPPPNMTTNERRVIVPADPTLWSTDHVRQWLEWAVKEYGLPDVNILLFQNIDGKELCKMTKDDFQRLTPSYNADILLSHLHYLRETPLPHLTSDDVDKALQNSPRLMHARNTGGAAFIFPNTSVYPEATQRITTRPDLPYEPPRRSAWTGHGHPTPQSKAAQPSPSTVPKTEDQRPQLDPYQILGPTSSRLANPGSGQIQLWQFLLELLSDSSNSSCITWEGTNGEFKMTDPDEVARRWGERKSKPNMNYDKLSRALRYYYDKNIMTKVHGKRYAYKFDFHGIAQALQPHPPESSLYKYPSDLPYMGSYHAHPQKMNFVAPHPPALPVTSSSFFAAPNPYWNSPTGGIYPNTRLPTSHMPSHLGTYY
Method in brief: as §1

[5] = molecular target: ELF1 (Homo sapiens, UniProt P32519 1-619); details: protein: recombinant; tags: N-terminal GST; dsDNA, one strand shown
Sequence of ELF1 (P32519 whole entry): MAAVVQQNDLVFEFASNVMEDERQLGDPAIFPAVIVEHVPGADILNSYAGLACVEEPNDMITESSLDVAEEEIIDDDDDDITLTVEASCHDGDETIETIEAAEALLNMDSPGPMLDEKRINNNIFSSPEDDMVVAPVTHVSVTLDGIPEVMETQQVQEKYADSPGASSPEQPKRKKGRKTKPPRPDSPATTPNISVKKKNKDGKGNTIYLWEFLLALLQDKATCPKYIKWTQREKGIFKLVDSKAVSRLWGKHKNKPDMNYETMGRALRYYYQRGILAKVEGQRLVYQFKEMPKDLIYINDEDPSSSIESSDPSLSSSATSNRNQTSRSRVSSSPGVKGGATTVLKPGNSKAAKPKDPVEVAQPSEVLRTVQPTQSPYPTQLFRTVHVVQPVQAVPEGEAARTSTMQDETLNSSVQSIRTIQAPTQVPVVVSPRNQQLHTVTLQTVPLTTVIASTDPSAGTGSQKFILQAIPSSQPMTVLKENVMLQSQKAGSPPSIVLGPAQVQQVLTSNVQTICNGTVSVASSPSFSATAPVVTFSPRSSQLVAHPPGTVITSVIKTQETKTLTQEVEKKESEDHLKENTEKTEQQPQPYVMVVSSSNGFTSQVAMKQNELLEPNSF
Method in brief: as §1

[6] = molecular target: T5, EHF (Homo sapiens, UniProt Q9NZC4 1-300); details: protein: recombinant; tags: N-terminal GST; dsDNA, one strand shown
T5 sequence: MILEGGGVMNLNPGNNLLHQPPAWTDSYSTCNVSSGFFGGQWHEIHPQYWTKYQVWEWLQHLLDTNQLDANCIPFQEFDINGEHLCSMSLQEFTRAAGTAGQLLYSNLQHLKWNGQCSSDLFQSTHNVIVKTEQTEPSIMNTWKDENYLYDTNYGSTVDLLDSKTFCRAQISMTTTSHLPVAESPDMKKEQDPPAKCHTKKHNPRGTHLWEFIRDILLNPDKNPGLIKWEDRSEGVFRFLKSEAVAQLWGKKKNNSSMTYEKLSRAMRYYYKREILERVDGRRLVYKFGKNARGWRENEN
Method in brief: as §1

[7] = molecular target: SPI1 (Homo sapiens, UniProt P17947 1-270); details: protein: recombinant; tags: N-terminal GST; dsDNA, one strand shown
Method in brief: as §1

[8] = molecular target: SPIB (Homo sapiens, UniProt Q01892 1-262); details: protein: recombinant; tags: N-terminal GST; dsDNA, one strand shown
Sequence of SPIB (Q01892 whole entry): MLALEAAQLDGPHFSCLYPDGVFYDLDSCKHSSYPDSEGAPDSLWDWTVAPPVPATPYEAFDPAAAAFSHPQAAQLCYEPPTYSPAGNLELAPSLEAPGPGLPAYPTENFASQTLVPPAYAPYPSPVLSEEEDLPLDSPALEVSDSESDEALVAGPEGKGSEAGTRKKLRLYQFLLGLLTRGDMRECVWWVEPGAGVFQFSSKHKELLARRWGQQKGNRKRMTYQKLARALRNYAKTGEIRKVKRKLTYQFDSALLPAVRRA
Method in brief: as §1

[9] = molecular target: T6, ELK3 (Homo sapiens, UniProt P41970 1-407); details: protein: recombinant; tags: N-terminal GST; dsDNA, one strand shown
T6 sequence: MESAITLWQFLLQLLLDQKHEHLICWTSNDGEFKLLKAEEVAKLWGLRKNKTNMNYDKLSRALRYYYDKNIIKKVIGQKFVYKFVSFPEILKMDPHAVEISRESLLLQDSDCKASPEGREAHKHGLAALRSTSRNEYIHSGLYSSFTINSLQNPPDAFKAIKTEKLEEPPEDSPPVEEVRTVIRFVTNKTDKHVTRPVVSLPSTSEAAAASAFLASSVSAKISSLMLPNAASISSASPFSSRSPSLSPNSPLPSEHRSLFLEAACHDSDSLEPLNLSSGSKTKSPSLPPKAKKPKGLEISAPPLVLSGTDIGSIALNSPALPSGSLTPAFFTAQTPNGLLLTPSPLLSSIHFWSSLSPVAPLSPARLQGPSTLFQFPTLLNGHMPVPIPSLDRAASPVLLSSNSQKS
Method in brief: as §1

[10] = molecular target: T7, FEV (Homo sapiens, UniProt Q99581 1-238); details: protein: recombinant; tags: N-terminal GST; dsDNA, one strand shown
T7 sequence: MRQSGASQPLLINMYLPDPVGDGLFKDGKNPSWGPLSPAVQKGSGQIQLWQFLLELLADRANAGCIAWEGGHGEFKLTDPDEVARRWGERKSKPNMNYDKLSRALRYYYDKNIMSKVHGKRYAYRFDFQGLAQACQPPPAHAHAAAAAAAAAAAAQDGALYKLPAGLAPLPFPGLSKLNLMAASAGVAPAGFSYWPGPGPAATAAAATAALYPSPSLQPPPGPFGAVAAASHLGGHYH
Method in brief: as §1

[11] = molecular target: ETV5 (Homo sapiens, UniProt P41161 1-510); details: protein: recombinant; tags: N-terminal GST; dsDNA, one strand shown
Sequence of ETV5 (P41161 whole entry): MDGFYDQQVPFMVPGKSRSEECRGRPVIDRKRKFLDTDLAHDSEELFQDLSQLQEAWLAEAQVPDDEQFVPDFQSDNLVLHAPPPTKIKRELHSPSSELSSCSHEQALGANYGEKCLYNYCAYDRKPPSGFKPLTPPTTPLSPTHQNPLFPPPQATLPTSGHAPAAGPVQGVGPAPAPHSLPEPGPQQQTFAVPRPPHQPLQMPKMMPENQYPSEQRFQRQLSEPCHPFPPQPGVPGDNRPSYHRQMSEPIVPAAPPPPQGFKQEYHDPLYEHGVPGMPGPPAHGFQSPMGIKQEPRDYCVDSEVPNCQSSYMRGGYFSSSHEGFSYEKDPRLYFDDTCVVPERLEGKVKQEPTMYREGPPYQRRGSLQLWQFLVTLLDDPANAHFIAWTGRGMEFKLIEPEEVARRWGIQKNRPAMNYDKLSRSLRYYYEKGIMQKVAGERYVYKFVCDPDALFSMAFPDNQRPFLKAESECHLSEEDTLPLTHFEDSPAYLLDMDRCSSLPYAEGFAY
Method in brief: as §1

[12] = molecular target: HSF1 (Homo sapiens, UniProt Q00613 1-529); details: protein: recombinant; tags: N-terminal GST; chain copies: 3; dsDNA, one strand shown
Sequence of HSF1 (Q00613 whole entry): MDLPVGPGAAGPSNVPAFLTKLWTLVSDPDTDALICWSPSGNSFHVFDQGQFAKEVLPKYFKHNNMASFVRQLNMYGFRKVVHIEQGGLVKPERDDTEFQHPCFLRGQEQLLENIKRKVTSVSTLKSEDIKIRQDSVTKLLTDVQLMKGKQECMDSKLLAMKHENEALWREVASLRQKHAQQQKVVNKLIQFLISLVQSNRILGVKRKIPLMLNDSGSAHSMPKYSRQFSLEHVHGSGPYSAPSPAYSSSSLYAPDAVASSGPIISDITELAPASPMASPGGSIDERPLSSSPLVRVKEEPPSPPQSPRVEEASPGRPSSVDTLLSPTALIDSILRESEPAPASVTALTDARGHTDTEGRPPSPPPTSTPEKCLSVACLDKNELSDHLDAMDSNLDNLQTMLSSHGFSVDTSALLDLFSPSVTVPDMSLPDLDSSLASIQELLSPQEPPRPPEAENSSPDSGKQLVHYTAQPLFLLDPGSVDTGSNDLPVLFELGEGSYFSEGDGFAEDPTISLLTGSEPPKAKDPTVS
Method in brief: as §1

[13] = molecular target: T8, SPIC (Homo sapiens, UniProt Q8N5J4 1-248); details: protein: recombinant; tags: N-terminal GST; dsDNA, one strand shown
T8 sequence: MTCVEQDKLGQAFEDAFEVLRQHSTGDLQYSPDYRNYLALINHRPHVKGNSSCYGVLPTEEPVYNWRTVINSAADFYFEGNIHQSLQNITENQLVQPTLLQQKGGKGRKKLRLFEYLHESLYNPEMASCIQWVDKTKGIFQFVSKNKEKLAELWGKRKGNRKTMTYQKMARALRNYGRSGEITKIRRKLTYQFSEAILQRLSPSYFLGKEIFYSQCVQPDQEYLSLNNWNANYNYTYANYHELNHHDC
Method in brief: as §1

[14] = molecular target: ELF4 (Homo sapiens, UniProt Q99607 1-663); details: protein: recombinant; tags: N-terminal GST; dsDNA, one strand shown
Sequence of ELF4 (Q99607 whole entry): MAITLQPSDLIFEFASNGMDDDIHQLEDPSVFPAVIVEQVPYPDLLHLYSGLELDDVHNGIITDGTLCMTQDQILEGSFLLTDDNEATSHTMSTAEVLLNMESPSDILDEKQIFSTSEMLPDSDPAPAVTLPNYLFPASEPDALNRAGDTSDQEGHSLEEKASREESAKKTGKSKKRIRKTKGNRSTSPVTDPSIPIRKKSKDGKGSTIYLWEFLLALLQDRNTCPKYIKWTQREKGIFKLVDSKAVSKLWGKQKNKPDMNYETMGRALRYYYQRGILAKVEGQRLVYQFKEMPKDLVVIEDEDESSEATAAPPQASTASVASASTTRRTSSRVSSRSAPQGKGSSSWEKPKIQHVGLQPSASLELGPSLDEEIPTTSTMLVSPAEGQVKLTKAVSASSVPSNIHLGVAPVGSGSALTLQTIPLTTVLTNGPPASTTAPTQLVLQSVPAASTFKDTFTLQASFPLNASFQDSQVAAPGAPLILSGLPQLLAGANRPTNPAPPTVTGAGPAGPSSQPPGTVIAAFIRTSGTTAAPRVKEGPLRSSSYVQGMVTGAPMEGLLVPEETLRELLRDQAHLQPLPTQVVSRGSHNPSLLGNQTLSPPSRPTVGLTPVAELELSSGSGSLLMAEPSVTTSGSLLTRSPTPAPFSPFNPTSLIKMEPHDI
Method in brief: as §1

[15] = molecular target: T9, ELK4 (Homo sapiens, UniProt P28324-2 1-405); details: protein: recombinant; tags: N-terminal GST; dsDNA, one strand shown
T9 sequence: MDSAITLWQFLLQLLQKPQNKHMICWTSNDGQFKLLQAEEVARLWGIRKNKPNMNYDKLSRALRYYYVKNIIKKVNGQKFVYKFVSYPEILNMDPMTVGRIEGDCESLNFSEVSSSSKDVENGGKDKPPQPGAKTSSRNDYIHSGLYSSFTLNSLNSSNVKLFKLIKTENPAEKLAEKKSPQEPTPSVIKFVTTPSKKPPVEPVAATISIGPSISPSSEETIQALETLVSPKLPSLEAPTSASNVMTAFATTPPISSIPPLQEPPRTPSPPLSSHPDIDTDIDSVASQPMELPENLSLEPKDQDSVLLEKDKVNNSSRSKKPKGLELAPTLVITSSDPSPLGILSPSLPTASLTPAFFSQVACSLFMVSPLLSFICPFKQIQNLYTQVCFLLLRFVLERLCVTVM
Method in brief: as §1

[16] = molecular target: T10, ETV2 (Homo sapiens, UniProt O00321 1-342); details: protein: recombinant; tags: N-terminal GST; dsDNA, one strand shown
T10 sequence: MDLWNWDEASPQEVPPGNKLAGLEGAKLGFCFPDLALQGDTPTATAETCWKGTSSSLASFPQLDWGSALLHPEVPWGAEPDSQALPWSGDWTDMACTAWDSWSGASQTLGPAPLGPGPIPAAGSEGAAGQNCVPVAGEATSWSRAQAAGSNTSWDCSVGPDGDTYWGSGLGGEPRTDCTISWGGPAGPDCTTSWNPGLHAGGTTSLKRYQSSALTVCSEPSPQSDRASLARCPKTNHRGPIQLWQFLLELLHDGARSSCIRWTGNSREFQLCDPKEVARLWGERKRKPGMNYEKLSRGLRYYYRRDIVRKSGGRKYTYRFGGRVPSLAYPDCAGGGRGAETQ
Method in brief: as §1

[17] = molecular target: T11, ELF3 (Homo sapiens, UniProt P78545 1-371); details: protein: recombinant; tags: N-terminal GST; dsDNA, one strand shown
T11 sequence: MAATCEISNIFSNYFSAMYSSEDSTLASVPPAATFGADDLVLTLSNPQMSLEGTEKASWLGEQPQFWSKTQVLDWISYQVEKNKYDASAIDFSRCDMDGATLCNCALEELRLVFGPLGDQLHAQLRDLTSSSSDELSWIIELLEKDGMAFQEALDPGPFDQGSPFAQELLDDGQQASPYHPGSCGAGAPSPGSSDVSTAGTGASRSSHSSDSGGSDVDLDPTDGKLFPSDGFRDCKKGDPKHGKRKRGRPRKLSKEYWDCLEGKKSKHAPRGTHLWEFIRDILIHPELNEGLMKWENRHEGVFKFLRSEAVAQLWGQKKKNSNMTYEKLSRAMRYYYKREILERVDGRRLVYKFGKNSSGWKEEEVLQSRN
Method in brief: as §1

[18] = molecular target: CRX (Homo sapiens, UniProt O43186 1-299); details: protein: recombinant; tags: N-terminal GST; dsDNA, one strand shown
Sequence of CRX (O43186 whole entry): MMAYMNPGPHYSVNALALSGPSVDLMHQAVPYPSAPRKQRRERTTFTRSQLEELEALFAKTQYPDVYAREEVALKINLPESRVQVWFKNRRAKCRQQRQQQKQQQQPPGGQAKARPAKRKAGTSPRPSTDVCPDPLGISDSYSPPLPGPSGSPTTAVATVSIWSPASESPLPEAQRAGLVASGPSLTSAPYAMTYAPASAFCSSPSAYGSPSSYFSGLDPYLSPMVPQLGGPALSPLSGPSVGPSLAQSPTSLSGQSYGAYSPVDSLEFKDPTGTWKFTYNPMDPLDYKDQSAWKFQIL
Method in brief: as §1

[19] = molecular target: ETV1 (Homo sapiens, UniProt P50549 1-477); details: protein: recombinant; tags: N-terminal GST; dsDNA, one strand shown
Sequence of ETV1 (P50549 whole entry): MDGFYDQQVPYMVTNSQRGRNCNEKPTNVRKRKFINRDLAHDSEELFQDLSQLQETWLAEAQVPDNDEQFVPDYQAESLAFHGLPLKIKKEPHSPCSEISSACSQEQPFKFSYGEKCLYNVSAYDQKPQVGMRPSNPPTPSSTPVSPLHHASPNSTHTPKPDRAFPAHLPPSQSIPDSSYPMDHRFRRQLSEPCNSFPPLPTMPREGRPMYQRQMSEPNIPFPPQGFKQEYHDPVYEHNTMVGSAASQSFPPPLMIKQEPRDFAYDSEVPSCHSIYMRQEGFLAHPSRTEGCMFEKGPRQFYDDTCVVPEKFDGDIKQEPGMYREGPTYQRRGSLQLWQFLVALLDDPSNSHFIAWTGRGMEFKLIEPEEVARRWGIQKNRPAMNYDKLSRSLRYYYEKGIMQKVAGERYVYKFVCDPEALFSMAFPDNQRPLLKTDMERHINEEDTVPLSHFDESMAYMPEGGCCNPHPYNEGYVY
Method in brief: as §1

TGGGCT
binding signal [1]: 1.38 fold enrichment (6-mer frequency, TF over GST control)
binding signal [2]: 1.33 fold enrichment (6-mer frequency, TF over GST control)
binding signal [3]: 1.48 fold enrichment (6-mer frequency, TF over GST control)
binding signal [4]: 1.34 fold enrichment (6-mer frequency, TF over GST control)
binding signal [5]: 1.48 fold enrichment (6-mer frequency, TF over GST control)
binding signal [6]: 1.44 fold enrichment (6-mer frequency, TF over GST control)
binding signal [7]: 1.43 fold enrichment (6-mer frequency, TF over GST control)
binding signal [8]: 1.38 fold enrichment (6-mer frequency, TF over GST control)
binding signal [9]: 1.49 fold enrichment (6-mer frequency, TF over GST control)
binding signal [10]: 1.35 fold enrichment (6-mer frequency, TF over GST control)
binding signal [11]: 1.4 fold enrichment (6-mer frequency, TF over GST control)
binding signal [12]: 1.19 fold enrichment (6-mer frequency, TF over GST control)
binding signal [13]: 1.28 fold enrichment (6-mer frequency, TF over GST control)
binding signal [14]: 1.36 fold enrichment (6-mer frequency, TF over GST control)
binding signal [15]: 1.29 fold enrichment (6-mer frequency, TF over GST control)
binding signal [16]: 1.26 fold enrichment (6-mer frequency, TF over GST control)
binding signal [17]: 1.4 fold enrichment (6-mer frequency, TF over GST control)
binding signal [18]: 1.3 fold enrichment (6-mer frequency, TF over GST control)
binding signal [19]: 1.42 fold enrichment (6-mer frequency, TF over GST control)
